Values joined by “and” are separate entries in the source; they are usually repeats but may differ in a detail not shown here. Equal entries are not always repeated. Results filed as inconclusive are left out. Where a call stands in place of a potency, no number is given. Unmarked numbers belong to inactive results. Active and inactive are the calls of the source. Calls come from the whole dose curve; as a rule, active = well fitted cell-killing curve with a large enough effect in the repeat runs; inconclusive = weak or mixed curves; inactive = flat fitted curve, though single readings scatter. Starred links: 1 amine or outer side, 2 acyl side, 3 side chain; linkers in the order of their positions; H or OH if unused. Positions of bridges follow the written chain, without caps; N, C: chain ends. Non-standard residues stand in square brackets, D forms with d. Residues, ends and D or L forms follow the SMILES beside them. Chains are numbered I, II in the order given. Actinocin(9to1) = Cc1c2oc3c(C)ccc(C(=O)[*:1])c3nc-2c(C(=O)[*:2])c(N)c1=O; NMeV = CN[C@H](C(=O)O)C(C)C; Sar = CNCC(=O)O
Test: qHTS RealTime-Glo MT Cell Viability Assay in HepG2 cells - 16 hour (AID 1224885); note: nearly all actives have a fitted effect of over 50% in size
Conditions: RealTime-Glo luminescence; series mostly up to 76.8 µM
Source text: U.S. Tox21 Program National Center for Advancing Translational Sciences [NCATS] NIH Chemical Genomics Center [NCGC] U.S. Environmental Protection Agency [EPA] National Institutes of Environmental Health Sciences [NIEHS] National Toxicology Program [NTP] U.S. Food and Drug Administration [FDA] Tox21 Assay Overview: Measure of cell viability is critical in the cell-base assay. Analysis of cell viability is necessary for the characterization of cell responses to cytotoxic drugs and environmental stress. A RealTime-Glo MT Cell Viability Assay to monitor cell viability in real time of continues cell culture during 40 hours of compound treatment was used to screen Tox21 10K library compounds in HepG2 cells. The RealTime-Glo MT Cell Viability Assay is a nonlytic, homogeneous, bioluminescent method to measure cell viability in real time using a simple, plate-based method. The assay involves adding NanoLuc luciferase and a cell-permeant prosubstrate to cells in culture. Viable cells reduce the proprietary prosubstrate to generate a substrate for NanoLuc luciferase. This substrate diffuses from cells into the surrounding culture medium, where it is rapidly used by the NanoLuc Enzyme to produce a luminescent signal. The signal correlates with the number of viable cells, making the assay well suited for cytotoxicity studies.
Tox21 Assay Protocol Summary: The mixture of HepG2 cell suspension and reagents were dispensed at 600cells/6 ul/well in 1536-well tissue culture treated black solid bottom plates using a Multidrop dispenser. After the assay plates were incubated at a 37 C/5% CO2 incubator for 5 hours, 23 nL of compounds dissolved in DMSO, positive and negative controls was transferred to the assay plate by a pintool work station. The plates were incubated at 37 C for 40 hours. The luminescence intensity were measured at 0h, 8h, 16h, 24h, 32h and 40h time points using ViewLux plate reader during compound treatment.
With `C[N+]1([O-])CCOCC1` the Potency was “inactive”. With `N[C@@H]1CONC1=O` the Potency was “inactive”. With `COc1ccc(Cc2cnc(N)nc2N)cc1OC` the Potency was “inactive”. For `Nc1nc2ccccc2[nH]1`, the Potency was “inactive”. In the case of `CCN1CCCC1CNC(=O)c1cc(S(=O)(=O)CC)c(N)cc1OC` (stereo not given), the Potency is reported as “inactive”. For `Nc1cc(S(=O)(=O)O)cc2cc(S(=O)(=O)O)cc(O)c12`, the Potency was “inactive”. For `CCn1cc(C(=O)O)c(=O)c2cc(F)c(N3CCNC(C)C3)c(F)c21` (stereo not given), the Potency was “inactive”. For `CC(C)(C)NC(=O)[C@@H]1CN(Cc2cccnc2)CCN1C[C@@H](O)C[C@@H](Cc1ccccc1)C(=O)N[C@H]1c2ccccc2C[C@H]1O`, the Potency was “inactive”. In the case of `O=C(O)Cn1cnnn1`, the Potency is reported as “inactive”. With `O=C(Nc1ccccc1SSc1ccccc1NC(=O)c1ccccc1)c1ccccc1` the Potency was “inactive”. For `O=C(O)CP(=O)(O)O`, the Potency was “inactive”. For `CC(C)CCOC(=O)c1ccc(N(C)C)cc1`, the Potency was “inactive”. With `COc1nc(C)nc(Cl)c1NC1=NCCN1` the Potency was “inactive”. In the case of `O=c1n(CC2CO2)c(=O)n(CC2CO2)c(=O)n1CC1CO1` (stereo not given), the Potency is reported as “inactive”. With `Oc1c(Cl)cc(Cl)cc1Sc1cc(Cl)cc(Cl)c1O` the Potency was “inactive”. With `CCOc1ccccc1C(N)=O` the Potency was “inactive”. For `CCn1c2ccccc2c2cc(N)ccc21`, the Potency was “inactive”. In the case of `CC(C)(C)c1cc(C(C)(C)C)c(O)c(C(C)(C)C)c1`, the Potency is reported as “inactive”. With `CCCCN(CCO)CCCC` the Potency was “inactive”. With `O=C1NCC2(CCN(CCc3ccccc3)CC2)O1` the Potency was “inactive”. In the case of `NCCCCCC(=O)O`, the Potency is reported as “inactive”. With `Nc1nc(=S)c2[nH]cnc2[nH]1` the Potency was “inactive”. In the case of `C/C=C/c1ccc(OCC)c(O)c1`, the Potency is reported as “inactive”. For `OCC(CO)N[C@H]1C[C@](O)(CO)[C@@H](O)[C@H](O)[C@H]1O`, the Potency was “inactive”. For `CC(=O)O[C@]1(C(C)=O)CC[C@H]2[C@@H]3C[C@H](C)C4=CC(=O)CC[C@]4(C)[C@H]3CC[C@@]21C`, the Potency was “inactive”. For `CC(=O)CC(C)=O`, the Potency was “inactive”. For `Cc1cc(OCCOCC[N+](C)(C)Cc2ccccc2)ccc1C(C)(C)CC(C)(C)C`, the Potency was 17.3 µM (active) and 21.3 µM (active). With `CC(C)(C)NCC(O)COc1ccccc1OCC1CCCO1` (stereo not given) the Potency was “inactive”. For `CC(C(O)c1ccc(O)cc1)N1CCC(Cc2ccccc2)CC1` (stereo not given), the Potency was “inactive”. For `CCC(C)(Oc1ccc(C2(c3ccc(OC(C)(CC)C(=O)O)cc3)CCCCC2)cc1)C(=O)O` (stereo not given), the Potency was “inactive”. In the case of `CN(C)c1ccc(C(=C2C=CC(=[N+](C)C)C=C2)c2ccccc2)cc1`, the Potency is reported as 10.7 µM (active) [middle of 4 runs]. With `CC[C@H]1CN2CCc3cc(OC)c(OC)cc3[C@@H]2C[C@@H]1C[C@H]1NCCc2cc(OC)c(OC)cc21` the Potency was “inactive”. `CCCCCCCCCCCCCCCCCl` gave an activity change, negative = cytotoxic of 0.939% [at 15.8 µM]. For `CC(=O)C1=C(C)[C@@H]2C[C@@]3(C1)[C@H](C)CC[C@H]3C2(C)C`, the Potency was “inactive”. For `Cc1c2oc3c(C)ccc(C(=O)N[C@@H]4C(=O)N[C@H](C(C)C)C(=O)N5CCC[C@H]5C(=O)N(C)CC(=O)N(C)[C@@H](C(C)C)C(=O)O[C@@H]4C)c3nc-2c(C(=O)N[C@@H]2C(=O)N[C@H](C(C)C)C(=O)N3CCC[C@H]3C(=O)N(C)CC(=O)N(C)[C@@H](C(C)C)C(=O)O[C@@H]2C)c(N)c1=O` (I: T[dV]P[Sar][NMeV] / II: T[dV]P[Sar][NMeV]; ester I:1-I:C, II:1-II:C; linker I:N-II:N via Actinocin(9to1)), the Potency was 8.47 µM (active) and 9.52 µM (active). For `CC(=O)OCC1=C(C(=O)O)N2C(=O)[C@@H](NC(=O)Cc3cccs3)[C@H]2SC1`, the Potency was “inactive”. For `OCCN1CCNCC1`, the Potency was “inactive”. With `CCOC(=O)C(C)C(C)=O` (stereo not given) the Potency was “inactive”. In the case of `c1cc(C(c2ccc(OCC3CO3)cc2)C(c2ccc(OCC3CO3)cc2)c2ccc(OCC3CO3)cc2)ccc1OCC1CO1` (stereo not given), the Potency is reported as “inactive”. For `CN(C)c1ccc2nc3ccc(=[N+](C)C)cc-3sc2c1`, the Potency was 14.9 µM (active) and 17.4 µM (active) and 19 µM (active).
Potency is the fitted concentration of half-maximal effect.
